Assay outcomes as filed in PubChem BioAssay.
Compounds with a hit are over-represented: about 12% of the library has one in this group of screens.
JMJD2A Tudor inh – qHTS Assay for Inhibitors of JMJD2A-Tudor Domain | Potency, µM (highest dose often 114 µM), for inactives: at the top dose activity change, negative = inhibition, most hits filed as inhibitors | actives 4.4% (n = 390,000) | Lysine-specific demethylase 4A (Homo sapiens), O75164 | AID 504339, 2011 | AlphaScreen JMJD2A-Tudor / H3K4me3 peptide binding; further: on the % scale 0 is the no-effect control and ±100 the full control effect; nearly all actives have a fitted effect of over 50% in size
G9a inh – qHTS Assay for Inhibitors of Histone Lysine Methyltransferase G9a; Histone-lysine N-methyltransferase EHMT2 (Homo sapiens), Q96KQ7; actives 8.8% (n = 350,000); G9a H3K9 monomethylation, AlphaScreen, 2 h; Potency, µM (highest dose often 102 µM), for inactives: at the top dose activity, negative = inhibition, most hits filed as inhibitors; AID 504332, 2011; further: on the % scale 0 is the no-effect control and ±100 the full control effect; nearly all actives have a fitted effect of over 75% in size
Target sequence (Q96KQ7 913-1193 limits assumed): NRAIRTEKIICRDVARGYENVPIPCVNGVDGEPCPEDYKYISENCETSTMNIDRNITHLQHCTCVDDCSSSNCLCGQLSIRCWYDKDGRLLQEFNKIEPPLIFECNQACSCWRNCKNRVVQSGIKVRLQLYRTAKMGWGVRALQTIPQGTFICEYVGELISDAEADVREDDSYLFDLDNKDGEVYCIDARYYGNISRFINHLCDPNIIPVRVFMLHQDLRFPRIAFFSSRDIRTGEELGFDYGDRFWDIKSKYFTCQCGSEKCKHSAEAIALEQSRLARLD
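AlphaScreen detection with an anti-monomethyl H3K9 antibody quantified product after a 2 h room-temperature reaction containing 500 nM biotinylated H3K9 peptide, 20 µM SAM and 20 nM enzyme, which had been preincubated 15 min with compound.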
Sfp inh – qHTS Assay for Inhibitors of Bacillus subtilis Sfp phosphopantetheinyl transferase (PPTase); 4'-phosphopantetheinyl transferase ffp (Bacillus subtilis), Q9F4F7; Potency, µM, inactives show largest response in the series, negative = inhibition, most hits filed as inhibitors; actives 3.5% (n = 310,000); Biochemical Sfp PPTase activity, qHTS;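 further: the enzyme is Sfp with the accession as filed and its product quenches rhodamine fluorescence; 0% = enzyme reaction without inhibitor and -100% = no enzyme wells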
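Fluorescence-quenching assay: 15 nM Sfp-PPTase preincubated 15 min at room temperature with compound, then 5 uM rhodamine-CoA and 12.5 uM BHQ-2-labelled YbbR peptide added. Fluorescence (ex 525/em 598 nm) read at start and after 30 min; difference gives rate.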
HP1b binding inh – HTS for Inhibitors of HP1-beta Chromodomain Interactions with Methylated Histone Tails. AID 540317, 2011. Potency, µM (series often up to 114 µM), without a hit: at the highest dose activity change, negative = inhibition, actives largely listed as inhibitors. AlphaScreen HP1-beta / biotin-H3K9me3 peptide binding. actives 0.56% (n = 390,000); further: nearly all actives have a fitted effect of over 70% in size
Target sequence (P83916 whole entry, looked up): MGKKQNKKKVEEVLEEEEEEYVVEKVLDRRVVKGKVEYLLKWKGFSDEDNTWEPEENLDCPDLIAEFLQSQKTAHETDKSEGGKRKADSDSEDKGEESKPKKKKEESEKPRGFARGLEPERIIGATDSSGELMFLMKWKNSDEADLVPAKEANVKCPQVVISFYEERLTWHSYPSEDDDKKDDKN
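AlphaScreen: HP1-beta (50 nM) preformed 30 min with biotin-H3(1-18)K9me3 peptide (50 nM) in PBS pH 7.4, 0.01% Tween-20. Compound added for 30 min at RT, then streptavidin donor/nickel chelate acceptor beads (10 ug/mL) for 30 min.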
BAZ2B inh – qHTS Assay for Inhibitors of BAZ2B; AlphaScreen BAZ2B-H3K14Ac peptide displacement; Potency, µM (series often up to 114 µM), for the others: top-dose activity change, negative = inhibition, actives largely listed as inhibitors; Bromodomain adjacent to zinc finger domain protein 2B (Homo sapiens), Q9UIF8; actives 4.4% (n = 360,000); further: on the % scale 0 is the no-effect control and ±100 the full control effect; nearly all actives have a fitted effect of over 60% in size
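Protein-peptide AlphaScreen: BAZ2B 50 nM, b-H3K14Ac 50 nM, 1x PBS pH 7.4 + 0.01% Tween-20. Preincubation 30 min RT; cpd 30 min RT (top 110 uM); beads 20 min RT, light-protected.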
Numbers without * were called inactive; u = inconclusive; x = no result given; [ ] = remark or other dose. The call rests on the fitted dose curve; in most records, active means well fitted curve in the direction sought with a large enough effect; inconclusive means small, poorly fitted or top-dose-only effect, or another doubt; inactive means no such curve, though single readings can be large; an effect the other way counts as inactive or inconclusive. Potency means the concentration at half of the fitted maximal effect.

SMILES | JMJD2A Tudor inh | G9a inh | Sfp inh | HP1b binding inh | BAZ2B inh
COc1cc(NC(=S)NCCCN2CCOCC2)c(OC)cc1Cl | -12% | u | 13% | 23% | -17%
Oc1ccc(C2C(c3ccccc3)=NN=C(c3ccc(Cl)cc3)N2O)c(O)c1 (centres undefined) | -30% | 11µM* | -22% | 1% | -32%
CCNc1nc(NCC)n2c(SCC(=O)Nc3ccccc3F)nnc2n1 | -11% | -13%[0.501 µM] | x | -14% | 8%
CC(=O)c1ccc(N(CC(=O)NC2CCCC2)C(=O)CCC(=O)Nc2cc(C)on2)cc1 | -11% | 8% | 5% | 4% | -6%
Fc1ccc(CN2CCN(c3ncnc4scc(-c5ccc(F)cc5)c34)CC2)cc1 | u | -7% | -24% | 4% | u
Cc1ccc(C(=O)CC2(O)C(=O)N(CCc3ccccc3)c3ccc(Br)cc32)o1 (centres undefined) | -35% | u | 7.9µM* | -1% | -14%
O=C(Nc1nnc(CCS(=O)(=O)c2ccc3ccccc3c2)s1)c1ccc([N+](=O)[O-])cc1 | -4% | -4% | 14% | 26% | -15%
O=C(c1cc2ccccc2oc1=O)N(Cc1ccc2c(c1)OCO2)Cc1ccco1 | u | -4%[59 µM] | 8% | -5% | -5%
COc1cccc(COCC(O)Cn2cnc3cc(C)c(C)cc32)c1 (centres undefined) | 3.5µM* | 6.3µM* | -14% | u | u
COC(=O)C(NC(C)=O)(Nc1nc2ccc(C)cc2s1)C(F)(F)F (centres undefined) | 6% | 25% | 2% | 36% | 12%
O=C(COCC(=O)Nc1cccc(C(F)(F)F)c1)Nc1cccc(C(F)(F)F)c1 | -4% | 5%[59 µM] | 13% | 36% | 2%
O=C(c1ccc2oc(Cc3ccc(Cl)cc3)nc2c1)N1CC[C@H](O)C1 | -4% | 7% | 6% | 62% | -20%
N#Cc1cc2cc3ccccc3nc2n2c(=O)c3ccccc3nc12 | -20% | -37% | 2% | u | -15%
O=S1(=O)c2ccccc2OC(COCc2ccccc2)CN1C1CC1 (centres undefined) | -3% | x | x | 114% | x
CCCCc1nc2ccccc2[nH]1 | -9% | 8% | 12% | 7% | 5%
O=C(CNC(=O)c1cccc([N+](=O)[O-])c1)OCCCC(=O)c1ccc(F)cc1 | -21% | x | x | 12% | x
COc1ccc(CNC(=O)CN2CCN(S(=O)(=O)c3cc(Br)ccc3Br)CC2)cc1OC | -27% | 50µM* | x | 6% | -4%
O=C(COC(=O)c1cc([N+](=O)[O-])ccc1N1CCOCC1)Nc1ccc(Cl)cc1 | u | u | 13% | -16% | -37%
CC[n+]1ccc(/C=C/c2ccc(N(C)C)cc2)c2ccccc21 | 22µM* | x | u | 18µM* | 10µM*
COc1ccc(-c2c(C#Cc3ccsc3)c3ccccc3n2C)cc1 | -14% | 32µM* | -14% | 38% | u
CCC(C)NC(=S)N1CCN(C(c2ccccc2)c2ccccc2)CC1 (centres undefined) | -1% | -5% | 2% | 29% | -7%
Oc1cccc(C=Nc2cccc3ccccc23)c1O | 14µM* | x | 13µM* | u | 45µM*
N#Cc1nc(Cc2cccc3ccccc23)oc1NCCN1CCCCC1 | u | u | 0% | -10% | 79µM*
COc1ccccc1CNC(=O)CCNC(=O)Cn1cnc2ccccc2c1=O | 1% | -1%[2.33 µM] | 0% | 41% | 7%
CC1(C)OC(=O)C(=Cc2ccc(-c3ccc(S(N)(=O)=O)cc3)o2)C(=O)O1 | -8% | 35µM* | 56µM* | -14% | -19%
OCc1ccccc1OCCCN1CCC(Cc2ccccc2)CC1 | 22µM* | 35µM* | 3% | u | u
O=C1S/C(=C\c2ccc(N3CCOCC3)o2)C(=O)N1Cc1c(F)cccc1Cl | u | u | 2.8µM* | 22% | -36%
COc1ccc(-c2occ(C(=O)O)c2C(=O)O)cc1 | 18% | u | -6% | 28% | u
CCOc1ccc(NC(N)=O)cc1OCC | -31% | -6%[59 µM] | -2% | -8% | u
